According to PubChem BioAssay (NCATS):
Inconclusive results are not listed. Active and inactive are the calls of the source. Calls come from the whole dose curve; as a rule, active = well fitted curve in the direction sought with a large enough effect; inconclusive = small, poorly fitted or top-dose-only effect, or another doubt; inactive = no such curve, though single readings can be large; an effect the other way counts as inactive or inconclusive.

Legend:
[1] = BET inhibitor-based combinations targeting novel dependencies in MECOM-rearranged (r) AML: SET-2 cell line (AID 2202231); conditions: SET-2 AML cells viability, CellTiter-Glo luminescence, 48 h; viability: stronger effect = lower value, concentration not given here; note: nearly all actives have a fitted effect of over 35% in size;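 for viability: plate controls were DMSO treated cells for no effect and wells without cells for full effect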
Procedure, shortened: (§1)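 Here, 11-point titrations of each agent were applied to 500 seeded cells and incubated 48 hr; CellTiter-Glo signal, scaled against DMSO and empty wells, was integrated as AUC, then Z-scored within the individual line.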

[2] = BET inhibitor-based combinations targeting novel dependencies in MECOM-rearranged (r) AML: OCI-AML3 cell line (AID 2202232); conditions: Potency: OCI-AML3 viability; note: nearly all actives have a fitted effect of over 35% in size;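 for viability (% of control): series mostly up to about 46 µM; plate controls were DMSO vehicle wells for no effect and wells without cells for full effect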
Procedure, shortened: as §1

[3] = BET inhibitor-based combinations targeting novel dependencies in MECOM-rearranged (r) AML: MV-4-11 cell line (AID 2202233); note: nearly all actives have a fitted effect of over 45% in size;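 for viability, % of control: plate controls were DMSO for no effect and blank wells for full effect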
Procedure, shortened: (§2)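 Normalized to DMSO and empty-well controls, the luminescence data from CellTiter-Glo after 48 hr drug exposure were fitted across 11 concentrations. Reported metrics are area under the dose-response curve and its Z-transformed form.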

[4] = BET inhibitor-based combinations targeting novel dependencies in MECOM-rearranged (r) AML: AML-191 cell line (AID 2202236; note: nearly all actives have a fitted effect of over 35% in size;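 for viability (% of control): plate controls were vehicle wells for no effect and wells without cells for full effect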)
Procedure, shortened: as §1

[5] = BET inhibitor-based combinations targeting novel dependencies in MECOM-rearranged (r) AML: UCSD-AML1 cell line (AID 2202235); note: nearly all actives have a fitted effect of over 40% in size;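 for viability (% of control): series mostly up to about 46 µM; plate controls were DMSO vehicle wells for no effect and blank wells for full effect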
Procedure, shortened: as §2

[6] = BET inhibitor-based combinations targeting novel dependencies in MECOM-rearranged (r) AML: AML-194 cell line (AID 2202237; note: nearly all actives have a fitted effect of over 40% in size;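 for viability (% of control): plate controls were vehicle wells for no effect and wells without cells for full effect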)
Procedure, shortened: as §1
Potency is the fitted concentration of half-maximal effect.

C=C1/C(=C/C=C2\CCCC3(C)[C@@H]([C@H](C)/C=C/C=C/C(O)(CC)CC)CC[C@@H]23)C[C@@H](O)C[C@@H]1O (stereo partly drawn)
active: Potency [2] 16.6 µM | Potency [3] 5.25 µM | Potency [4] 26.3 µM
inactive: viability [1] 89.5%

CC#CC(=O)N1CC[C@@H](n2c(=O)n(-c3ccc(Oc4ccccc4)cc3)c3c(N)ncnc32)C1
inactive: viability [1] 83.2% | Potency [2] | Potency [5] | Potency [6]
active: Potency [3] 10.5 µM

C[C@H](NC(=O)c1c(N)nn2cccnc12)c1cc2cccc(C#Cc3cnn(C)c3)c2c(=O)n1-c1ccccc1
inactive: viability [1] 101%
active: Potency [2] 0.0512 µM | Potency [3] 8.11 µM | Potency [4] 1.82 µM | Potency [6] 7.23 µM

CCC(C)CNCC(=O)N1CCc2sccc2C1c1cccc(C)n1 (stereo not drawn)
inactive: viability [1] 95.4% | Potency [2] | Potency [3] | Potency [5] | Potency [4] | Potency [6]

C=C1C[C@@H]2CC[C@@]34C[C@H]5O[C@H]6[C@@H](O3)[C@H]3O[C@H](CC[C@@H]3O[C@H]6[C@H]5O4)CC(=O)C[C@@H]3[C@@H](OC)[C@@H](C[C@H](O)CN)O[C@H]3C[C@H]3O[C@@H](CC[C@@H]1O2)C[C@@H](C)C3=C
active: Potency [1] 152 nM | Potency [2] 0.0015 µM | Potency [3] 0.0017 µM | Potency [5] 0.0011 µM | Potency [4] 0.0015 µM | Potency [6] 0.0019 µM

CO[C@H]1C(=O)[C@]2(C)[C@@H](OC)C[C@H]3OC[C@@]3(OC(C)=O)[C@H]2[C@H](OC(=O)c2ccccc2)[C@]2(O)C[C@H](OC(=O)[C@H](O)[C@@H](NC(=O)OC(C)(C)C)c3ccccc3)C(C)=C1C2(C)C
active: Potency [1] 3.7 nM | Potency [2] 0.0026 µM | Potency [3] 0.0023 µM | Potency [4] 0.0037 µM | Potency [6] 0.0042 µM

CCOCOC[C@H](C[C@H](C)C(=O)NO)NC(=O)c1ccc(Oc2ccccc2)cc1
inactive: viability [1] 117% | Potency [3] | Potency [5] | Potency [6]
active: Potency [2] 23.5 µM

CN1CCN(C(=O)[C@H]2[C@@H](C(=O)O)[C@H]3CC[C@@H]2O3)CC1
inactive: viability [1] 113% | viability (% of control) [2] 112% [at 8.46 µM] | viability, % of control [3] 111% [at 8.46 µM] | viability (% of control) [5] 104% [at 8.46 µM] | viability (% of control) [4] 93.9% [at 8.46 µM] | viability (% of control) [6] 96.1% [at 8.46 µM]

C[C@@H]1CC(=O)Nc2cccc(-c3ccc4c(c3)c(-c3cnn(C)c3)nn4C)c2N1
active: Potency [1] 6610 nM | Potency [2] 6.61 µM | Potency [3] 5.25 µM | Potency [5] 2.63 µM | Potency [6] 6.61 µM

Nc1nc(F)nc2c1ncn2[C@@H]1O[C@H](COP(=O)(O)O)[C@@H](O)[C@@H]1O
active: Potency [1] 3720 nM | Potency [2] 20.9 µM | Potency [3] 11.8 µM | Potency [5] 1.18 µM | Potency [4] 3.32 µM | Potency [6] 4.17 µM
